From PubChem BioAssay (NCI)
This is part of a sample that, as a whole, favours compounds with a hit. Of some 79,000 tested, about 15% had one in any assay. Unmarked numbers belong to inactive results. Active and inactive are the calls of the source. Rule as the data show it: active = growth inhibition above about 70%; inactive = the rest. Where a SMILES comes first, the peptide text is derived from it. The star is where a group is joined. ONb = O=[N+]([O-])c1ccc(CO*)cc1; Boc = CC(C)(C)OC(=O)*

Assays:
[1] = NCI Yeast Anticancer Drug Screen. Data for the rad50 strain (AID 155);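 also: 0% = growth of vehicle-only cultures of the same strain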; conditions: S. cerevisiae rad50 strain growth inhibition; at 50.0 µM; active compounds read high
Summary of the method: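 Growth of the mutant yeast was measured after compound exposure and referenced to vehicle-treated cultures.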

[2] = NCI Yeast Anticancer Drug Screen. Data for the mec2-1 strain (AID 157); conditions: S. cerevisiae mec2-1 strain, at 50.0 µM, active compounds read high
Summary of the method: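 Using mec2-1 yeast: add compound, measure growth, express inhibition versus vehicle-treated cultures.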

[3] = NCI Yeast Anticancer Drug Screen. Data for the sgs1 mgt1 strain (AID 161);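 also: 0% = growth of cultures given vehicle only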; conditions: S. cerevisiae sgs1 mgt1 strain, at 50.0 µM, active compounds read high
Summary of the method: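 Growth of a repair-deficient yeast mutant was monitored after compound treatment and expressed as inhibition relative to vehicle-treated cultures.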

[4] = NCI Yeast Anticancer Drug Screen. Data for the cln2 rad14 strain (AID 165);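 also: 0% = growth equal to vehicle treated cultures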; conditions: S. cerevisiae cln2 rad14 strain, at 50.0 µM, active compounds read high
Summary of the method: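 Yeast strain cln2 rad14, bearing defects in cell cycle control and DNA repair, serves as the test system; values reflect growth inhibition compared with vehicle.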

[5] = NCI Yeast Anticancer Drug Screen. Data for the bub3 strain (AID 167); conditions: S. cerevisiae bub3 mutant strain, at 50.0 µM, active compounds read high
Summary of the method: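 Whole-cell yeast assay. The mutant strain was incubated with compounds, and growth inhibition was determined by comparison with vehicle-treated cells.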

[6] = NCI Yeast Anticancer Drug Screen. Data for the mlh1 rad18 strain (AID 175); conditions: S. cerevisiae mlh1 rad18 strain growth inhibition; at 50.0 µM; active compounds read high
Summary of the method: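 Steps: expose repair-defective yeast to compound; measure growth; express inhibition against vehicle-treated controls.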

SMILES | growth inhibition [1] | growth inhibition [2] | growth inhibition [3] | growth inhibition [4] | growth inhibition [5] | growth inhibition [6]
COc1cc(C2C(C(=O)O)=C(CO)Oc3cc4c(cc32)OCO4)cc(OC)c1OC (stereo not given) | -5.4% | 7.35% | -4.95% | 1.1% | -4.6% | 4.25%
[Cu+2].[O-]C1c2c(ccc3ccccc23)-c2ccccc2C1N=Nc1ccccc1.[O-]c1c(N=Nc2ccccc2)c2ccccc2c2ccc3ccccc3c12 (stereo not given) | -19.1% | -20.7% | -7.8% | -20.4% | -10.9% | -20.2%
Cc1ccc(S(=O)(=O)N2CCSCCSCCSCCSCC2)cc1 | -1.3% | -0.1% | 7.1% | 10.6% | -8.9% | -39.1%
CC#CC(C)(C)N(C)C | -16.6% | -8.45% | -8.75% | -21.4% | 12.8% | 14.1%
CC(C)CC(NC(=O)OC(C)(C)C)C(=O)NC(CCC(=O)OCc1ccc([N+](=O)[O-])cc1)C(=O)OCc1ccc([N+](=O)[O-])cc1 (stereo not drawn) (Boc-Leu-Glu(ONb)-ONb; configuration not given here) | -9.3% | -25.5% | -4.5% | 4% | -10.1% | 8.35%
COC(=O)/C(=N/Nc1cccc(Cl)c1)C(C(=O)C(=O)Nc1cccc(Cl)c1C)c1nc2ccccc2nc1C (stereo not given) | 44.8% | 17.9% | 42% | 39.3% | 11.8% | 14.3%
O=c1[nH]nc(SCc2ccccc2)c2nncn12 | 2.45% | 3.1% | 6.35% | 23.4% | 6.55% | 20.1%
CCOC(=O)C(N)C(O)c1ccncc1 (stereo not given) | -8% | -2.45% | -4.25% | -19.8% | 1.5% | 2.2%
CC1=CC(=O)/C(=C/n2c(=S)sc3ccccc32)C(=O)O1 | -27.4% | 7.1% | 27.9% | 23% | -29.9% | 14.6%
Nc1cccc(C(CC(=O)O)CC(=O)O)c1 | 14.8% | 10.9% | 13% | 16.7% | -1.5% | 15.8%
CN(C)Cc1cn(C[Si](C)(C)C)c2ccccc12 | 18.6% | -3.25% | 7.7% | 0.35% | 3.75% | 13.2%
O=C(O)CSCc1ccccc1Cl | 1.6% | -6.05% | -9.5% | 8.25% | -13.1% | -11.1%
CC(O)(c1ccncc1)c1cc2ccccc2n1S(=O)(=O)c1ccccc1 (stereo not given) | 2.2% | 2.65% | 14.8% | -20.1% | 1.95% | 6.15%
ON(C(=NCc1ccccc1)c1ccccc1)c1ccccc1 | 2.25% | 10.6% | 9.65% | -17.4% | 12.4% | 14.7%
N=c1ccn(CC(O)COc2ccccc2)cc1 (stereo not given) | -11.8% | -13.8% | -5.95% | 10.6% | 2.75% | 9.55%
CSCCC(C(=O)O)N(C)C (stereo not given) | -4.3% | -21.3% | -17.3% | -2.9% | -19.6% | -18%
CC(=O)NNC(=S)/N=C/C(C(=O)Nc1ccc([N+](=O)[O-])cc1)=C(\C)O | -19.8% | 4.4% | -21.9% | 15.8% | 6.5% | -4%
Nc1ccc([N+](=O)[O-])c(C(=O)O)c1 | -10.2% | -26.9% | -15% | 15.9% | -15.1% | -6.9%
Cc1cccc(C[P+](C/C=C/c2ccccc2)(c2ccccc2)c2ccccc2)c1 | 98.8% (active) | 99.7% (active) | 99.7% (active) | 99% (active) | 99.5% (active) | 99.5% (active)
Cc1cc(C)nc(NS(=O)(=O)c2ccc(NC(=O)c3cccn4c(=O)c5ccccc5nc34)cc2)n1 | 12.7% | 0.6% | 16.9% | 27.6% | 27.1% | 0.25%

SMILES | growth inhibition [1] | growth inhibition [2] | growth inhibition [3] | growth inhibition [4] | growth inhibition [5] | growth inhibition [6]
CC(=O)NC(c1ccccc1)c1c(O)ccc2ccccc12 (stereo not given) | 26.6% | -2.8% | 10.8% | -33.2% | -2.5% | -5.25%
Cc1ncc(CO)c(Nc2ccccc2Cl)n1 | 2.5% | -2.4% | -6.25% | -16.4% | -11.7% | 14.4%
COc1cc(-c2cc(OC)c(N)cc2Br)c(Br)cc1N | 38.8% | 17.2% | 60.6% | 49.9% | 54.4% | 35.9%
O=C(/C(=N\Nc1ccc([N+](=O)[O-])cc1[N+](=O)[O-])c1ccccc1)c1ccccc1 | -11.6% | -11.7% | -2.5% | -20.8% | 2.95% | -1.3%
CCCS(=O)(=O)N(CC)CC | -0.4% | -10.8% | -1.9% | -27.5% | -5.65% | -15.4%
O=c1[nH]c(Nc2cccc(Br)c2)nc2nc[nH]c12 | -53.2% | -8.65% | -23.9% | -45.4% | -5.9% | -37.5%
COC1OC2COC(c3ccccc3)OC2C2C1N2C(=S)SC (stereo not given) | -4.05% | 1.7% | -2.7% | -17.6% | -0.75% | -0.55%
CCNC(=O)C(CC)(CO)CO | -16.4% | -3.4% | -3.95% | 6.2% | 0.65% | 4.5%
O=C(O)CC(CC(=O)O)c1ccc(F)cc1 | -2% | 0.95% | -10.2% | -2.35% | 2.05% | -8.5%
Cc1cccc2c1ccc1ccccc12 | 5.55% | 6% | -5.45% | -9% | -9.65% | 9.5%
Nc1nc(=O)n(C2OC(CO)C(O)C2Cl)cc1I (stereo not given) | 10.4% | -3.8% | 1.1% | -5.1% | 7.8% | -0.75%
Fc1ccc(-c2nnc(-c3ccc4ccccc4c3)o2)cc1 | 18.1% | -11.3% | 21.4% | 12.2% | 35.8% | -1.3%
Cc1ccc(N=Nc2ccc(C)cc2NC(=O)Nc2cc([N+](=O)[O-])ccc2F)cc1 | 13.4% | -16.1% | -4.6% | -5.9% | -4.3% | -5.4%
CCOc1cc(N)nc(N)n1 | 13.1% | -10.3% | 7.15% | 5.9% | 5.65% | -7.75%
COc1cc(/C=C/c2ccc(/C=C/c3cc(OC)c(OC)c(OC)c3)cc2)cc(OC)c1OC | 11.2% | -5.65% | -29.9% | 1.8% | -8.75% | -9.9%
c1ccc(Nc2cc(Nc3ccccc3)ncn2)cc1 | 4.4% | -20.5% | 3.8% | -6.5% | -2.2% | 2.35%
CCCCCC1CCN(C(=O)c2ccc(N)cc2)CC1 | 90% (active) | 52.8% | 44.8% | 49% | 94.4% (active) | 42.7%
CC(=O)NC(C)CC1=CC(=O)C(C)=CC1=O (stereo not given) | 1.45% | -13.4% | -16.1% | -33.7% | -18.9% | -11.6%
Cc1ccc(S(=O)(=O)N/N=C2/CCC(C(C)(C)C)CC2Br)cc1 (stereo not given) | 3.9% | -2.4% | -6.35% | -2.9% | 17.4% | 2.1%
Cc1ccc(S(=O)(=O)/C(C#N)=C/NC(=S)Nc2ccc(C)cc2C)cc1 | -53.7% | -26.9% | -30.8% | -41.4% | -40.5% | -41.4%
